Data as given in the supplement of paper PMC3334620.
Over roughly 33,000 sequences, “E-score (-0.5 to 0.5)” has its median near -0.036; the highest 2% begin near 0.37. This is one part of a sample in which the highest values are shown more often than they occur.

Each sequence was assayed against T1, Yer064c (UniProt P40041) (assay: PBM E-score (8-mer binding enrichment) (E-score (-0.5 to 0.5)); higher = stronger / more preferred TF binding). Conditions: protein concentration: 200 nM; construct: GST-full length.
T1 sequence: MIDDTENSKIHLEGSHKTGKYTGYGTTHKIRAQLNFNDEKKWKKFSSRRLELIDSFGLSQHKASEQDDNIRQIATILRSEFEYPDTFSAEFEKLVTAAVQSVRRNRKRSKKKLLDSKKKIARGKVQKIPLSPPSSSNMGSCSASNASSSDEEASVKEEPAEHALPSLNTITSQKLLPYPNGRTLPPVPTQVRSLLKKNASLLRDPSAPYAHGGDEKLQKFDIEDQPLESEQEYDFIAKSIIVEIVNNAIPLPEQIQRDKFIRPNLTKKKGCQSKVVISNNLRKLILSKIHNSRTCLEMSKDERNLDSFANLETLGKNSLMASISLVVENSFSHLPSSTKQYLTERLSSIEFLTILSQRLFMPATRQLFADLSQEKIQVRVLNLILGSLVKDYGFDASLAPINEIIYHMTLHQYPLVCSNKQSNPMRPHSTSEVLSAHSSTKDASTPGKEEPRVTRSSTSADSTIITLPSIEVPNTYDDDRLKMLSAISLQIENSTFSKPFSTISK
Summary of the method: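 Yeast transcription factors carrying a GST tag, as full-length proteins or DNA-binding domains, were produced by PURExpress in vitro transcription/translation. About 100-200 nM protein was applied to universal all-10-mer Agilent arrays, double-stranded by primer extension on fresh or once-stripped slides. Bound protein was detected with fluorescent anti-GST, and scans were normalised with masliner. The Universal PBM Analysis Suite gave each ungapped eight-base word, pooled with its reverse complement, an E-score, a modified Wilcoxon-Mann-Whitney statistic.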

Sequence | PBM E-score
ACAGAGTG | 0.0565
AATCAAGA | 0.235
AAGTCGCA | 0.257
CGAGTCTC | 0.307
CAGTCAGA | 0.361
GAATCAAC | 0.358
AGTCTTCG | 0.418
ACAGCCTA | -0.0814
ATCAATCG | 0.193
AGATAGTG | 0.0368
AAGTCTCA | 0.239
GTGATTTA | 0.35
ATAGGTCC | -0.0251
CATTCACA | -0.00304
CGGCCCGA | -0.157
AACGGAAC | -0.134
ATATCTAA | 0.128
GGGACTAA | 0.323
ACCTGGAG | 0.0449
ACATGACG | -0.00033
CCATGCCA | -0.113
TGATTCCA | 0.398
CGTCGTGA | 0.0738
ATAGTCTG | 0.177
CGTTATCC | -0.11

Sequence | PBM E-score
ACACCAGG | -0.148
AAGATTAC | 0.241
AATTGTCA | 0.0267
AACTAGTC | 0.355
AAGATACG | -0.0653
CCCCAGGC | -0.41
CCTCACAA | 0.038
AACTCATC | 0.33
AGTCAGAG | 0.428
AGTGACCG | -0.22
AGCGTCCG | -0.131
CGAATCCG | 0.0437
GATGAATC | 0.387
ATGAGTGC | 0.226
TACTCAAA | 0.201
CCAACACC | -0.158
TGTCGTAA | -0.0131
ATAGCTGC | 0.00331
ACGACGAT | 0.023
AAACACAC | 0.0803
GACTAACA | 0.449
CCGGGTAA | -0.0414
ATTGGTCA | 0.0959
AATTAATT | 0.177
CGGTACAG | -0.12

Sequence | PBM E-score
AGTCAACG | 0.443
ATATCCAC | -0.0172
AAGTCAGG | 0.341
CGTCAAAG | 0.0679
ACATTCAT | 0.0768
CATTTCGA | -0.0334
ATGTCAGA | -0.0808
ACTCTCAA | 0.257
GCCAGCAA | -0.238
ATGGCGGG | -0.0628
GTACTAAC | 0.128
GAGACTTA | 0.24
AGATCTTA | 0.137
CTCATGAG | 0.3
GTGAATGA | 0.14
AGCCCGGG | -0.144
GCAACTGC | -0.0982
AAGTACTC | 0.282
ATGACCGC | -0.075
GACTCCCA | 0.381
CTTAATCC | 0.114
GCTCATAC | -0.0113
AAATCATG | 0.385
AAGGGATG | -0.176
AACCGTGT | 0.0249

Sequence | PBM E-score
GGAGTCAC | 0.485
CGTGAGTC | 0.48
AGGACTAC | 0.341
GGACTCGA | 0.118
GACTACGC | 0.391
ACCGACTC | 0.328
GACTCAAA | 0.48
AGAGTCCT | 0.298
AGACATAT | 0.137
GGCTATCA | -0.11
AGTCAAAA | 0.408
GCGGACCA | -0.0691
TACTATCA | 0.0134
CATCATCA | 0.161
ATAATCCC | -0.227
ATTACTCG | 0.202
AGTCTTTC | 0.372
CGCGAGTC | 0.405
AAGACTCC | 0.387
AAACACCT | 0.129
CACTTCAA | -0.0203
GGGTGGGA | -0.139
AACTATAC | 0.172
GATTCACC | 0.372
AGCTAGAT | -0.12

Sequence | PBM E-score
ATAGAGTG | 0.00994
ACGTGACA | -0.138
CAAGTCAA | 0.196
CTGGTTAA | 0.162
AAAGTGCC | -0.0752
TGACTTAA | 0.435
CCTTAGCG | 0.0566
TTGTCAAA | 0.0143
ATCAACTA | 0.23
ACCCACCC | 0.111
CTCAGTCA | 0.436
ATTCAATC | 0.308
ATATCTCA | 0.0798
GATGGCTA | 0.359
CGAGCCGC | -0.00093
CGAGTCAG | 0.46
ACATTCTA | 0.0824
TAGGGCGA | 0.0759
CATCACTA | 0.0474
ACCTCCTA | -0.134
AGTAAGAT | 0.0659
CCGATTAC | -0.132
GACTATCC | 0.404
GCGAGCCC | -0.21
AAAACCCT | -0.047

Sequence | PBM E-score
AGTCAATC | 0.426
GATGATTA | 0.47
AGCGACGG | -0.139
GGCGGCCC | -0.0657
ATAAAGAC | 0.196
ACACGACA | 0.106
ACCCATAT | 0.216
CCACGTAA | -0.177
ATGATTCA | 0.49
CTAGTCAG | 0.418
CATGACAA | -0.00212
GATCACGA | 0.0675
AAGACACG | -0.0488
CATTAATC | 0.271
AAGACAAT | -0.0159
CTGGGGAC | -0.0825
TAATCAAA | 0.315
AAATGACG | 0.0769
AACTAGCA | -0.00106
ACAGAGTC | 0.37
ATTCAATG | 0.204
AATCATAT | 0.428
AAGATTTC | 0.0103
GAGGACAC | -0.221
CCTGACTA | 0.461

Sequence | PBM E-score
ATGAATCA | 0.48
CTGGAGTC | 0.39
GATTATGA | 0.38
AGTCGTCC | 0.364
CTCAACCA | 0.152
AACGGTGT | -0.021
CGCGAGTA | 0.0526
TAGACTCA | 0.413
TAATTCAA | 0.14
AGCTTTCA | -0.0821
AGTGATTA | 0.4
GTGTTGGA | -0.127
AAGGACTC | 0.39
GGTCATGA | 0.255
AGAAGACG | -0.0622
CATCACCA | -0.0269
AGCAGAAA | -0.0226
CGACTCCC | 0.404
AAAGTCAA | 0.319
CATTCGAA | 0.0908
ACTCACAT | 0.35
ATCGAGTG | 0.139
